Records with an inconclusive call do not appear. Active and inactive are the calls of the source. The call rests on the fitted dose curve; in most records, active means well fitted cell-killing curve with a large enough effect; inconclusive means small, poorly fitted or top-dose-only effect; inactive means flat fitted curve, though single readings scatter.
On the % scale 0 is the no-effect control and ±100 the full control effect; potency means the concentration at half of the fitted maximal effect.

A short description of the experiment: DAPI mCherry counterscreen qHTS for Zika virus inhibitors. Further: nearly all actives have a fitted effect of over 55% in size. The conditions noted are these: Vero cells, DAPI nuclear count cytotoxicity, imaging 48-72 h; series mostly up to 32.6 µM. An excerpt:
Assay Submitters (PI): Avindra Nath, Ph.D., National Institute of Neurological Disorders and Stroke (NINDS), Bethesda, MD Radhakrishnan Padmanabhan, Ph.D., Georgetown University (GU), Washington D.C. Zika Virus causes congenital defects, including microcephaly and is associated with Guillain-Barre syndrome, eningoencephalitis and myelitis in infected adult. […] Using a target-based approach, we hope to establish a screening paradigm to uncover novel, cell-active NS2B-NS3 protease (Zika Virus) specific inhibitors from NCATS' collection of small molecules using qHTS. […] Four assay panel was created to identify potential Zika Virus inhibitors. Namely, (1) GU unlinked NS2B-NS3 AMC tagged protease qHTS, (2) GU unlinked NS2B-NS3 Rhodamine tagged protease qHTS, (3) NINDS linked NS2B-NS3 AMC tagged protease qHTS, (4) NINDS linked NS2B-NS3 Rhodamine tagged protease qHTS. Active compounds were re-acquired and re-screened to confirm inhibition. Inhibitors were further screened against various confirmatory and counterscreens in dose response format. […] A DAPI (mCherry counterscreen) which determine Vero cell cytotoxicity was used to exclude false positive compounds. […] Early Translation Branch (ETB) National Center for Advancing Translational Sciences (NCATS), Rockville, MD National Institute of Health (NIH), Bethesda, Maryland
384 well ZIKV-mCherry & mCherry DAPI counterscreen: We have developed a new orthogonal imaging assay in 384-well plate format, which uses recombinant virus ZIKV-mCherry in Vero cells. Briefly, 30 microL of Vero cells derived from a green monkey cell line, were dispensed by Multidrop Dispenser into a clear solid bottom black 384 well plate (ultracarrier, Perkin Elmer LifeSciences) at a concentration of 5,000 cells per well. The plate was incubated overnight in a CO2 incubator at 37 degrees C. Compounds were delivered as a 126 nL DMSO solution by Kalypsys pintool transfer. Following compound transfer, 10 microL of ZIKV-mCherry was added at an MOI of 1 and incubated in a CO2 incubator for 48-72 hrs at 37 degrees C. After sufficient incubation of infected cells in test plates, 8 microL of 32% PFA was dispensed into assay plates to fix cells and incubated for 20 min at room temperature. Plates were washed 3 times with PBS using BioTek EL406 microplate washer/dispenser. After washing, 30 microL of PBS with 0.01% TX-100 containing Hoechst dye was dispensed into the each well of the plates for nuclear staining. 384-well plates were imaged on an automated, widefield high content imager (INCell 2200, GE Healthcare) using a 10x/0.45 NA lens and standard DAPI (nuclear stain) and mCherry (cy5) excitation and emission filters. The TIFFs were quantitated using the canned Multi Target Analysis protocol (GE Investigator Workstation software v3.7.2). Briefly, nuclei from the DAPI channel were identified using top hat segmentation and a sensitivity setting of 96 and minimum size area of 35 microm2. A recombinant Zika viral infection was monitored in the Cy5 channel (cells) using a 2 microm collar dilation from the nuclear bitmap. mCherry objects with an average nuclear RFU intensity above 450 (3 stdev above mean negative control wells) were considered "mcherry positive" and data was analyzed by percent infection rate.
As to `C[C@H]1[C@H]2Cc3ccc(O)cc3[C@]1(C)CCN2CCc1ccccc1`, the Potency was 22.4 µM (active). Next, `CC1=C(O)C(=O)C=C2C1=CC=C1[C@@]2(C)CC[C@@]2(C)[C@@H]3C[C@](C)(C(=O)O)CC[C@]3(C)CC[C@]12C`: 1.12 µM (active). On to `O=c1c(O)c(-c2ccc(O)c(O)c2)oc2c(O)c(O)cc(O)c12`, for which the Potency result is “inactive”. In the case of `N[C@@H](Cc1ccc(Oc2cc(I)c(O)c(I)c2)c(I)c1)C(=O)O` it was “inactive”; in that of `Cc1cc(SCc2sc(-c3ccc(C(F)(F)F)c(F)c3)nc2C)ccc1OCC(=O)O`, 14.1 µM (active). For `O=C(O)C(=O)c1cn(Cc2ccccc2)c2ccc(-c3ccc(OC(F)(F)F)cc3)cc12`, the Potency is 28.2 µM (active). In the case of `O=C1OC(c2ccc(O)c(S(=O)(=O)O)c2)(c2ccc(O)c(S(=O)(=O)O)c2)c2c(Br)c(Br)c(Br)c(Br)c21` it was “inactive”; in that of `O=c1oc2ccccc2c(O)c1C(CC(O)c1ccc(-c2ccc(Br)cc2)cc1)c1ccccc1` (stereo not drawn), 15.8 µM (active); in that of `CC(C)=CCC[C@]1(C)C=Cc2c(O)c3c(c(CC=C(C)C)c2O1)O[C@]12C(=C[C@@H]4CC1C(C)(C)O[C@@]2(C/C=C(/C)C(=O)O)C4=O)C3=O`, 1.12 µM [infected with Zika reporter virus, MOI 1] (active). Next, `CC(C)=CCCC1(C)C=Cc2c(O)c3c(c(CC=C(C)C)c2O1)OC12C(=CC4CC1C(C)(C)OC2(C/C=C(/C)C(=O)O)C4O)C3=O` (stereo not drawn): 3.16 µM (active); `O=c1c(C2CC(c3ccc(-c4ccc(Br)cc4)cc3)Cc3ccccc32)c(O)sc2ccccc12` (stereo not drawn): 8.91 µM (active). In the case of `O=C(Nc1ccc(Br)cc1)c1cc(Br)cc(Br)c1O` it was 8.91 µM (active); in that of `CN(C)[C@@H]1C(=O)C(C(N)=O)=C(O)[C@@]2(O)C(=O)C3=C(O)c4c(O)cccc4[C@@](C)(O)[C@H]3[C@H](O)[C@@H]12`, “inactive”; in that of `O=C(O)c1cc(Oc2ccc(C(F)(F)F)cc2Cl)ccc1[N+](=O)[O-]`, “inactive”.

As to `CCCCCOc1cc2c(cc1-c1cc(/C=C/C(=O)O)ccc1O)C(C)(C)CCC2(C)C`, the Potency was 15.8 µM (active). In the case of `O=C1C(I)=CC(=C(c2cc(I)c(O)c(I)c2)c2ccccc2C(=O)O)C=C1I` it was 25.1 µM (active); in that of `CNc1ccc2oc(C[C@@H]3OC4(CC[C@@H]3C)O[C@H]([C@@H](C)C(=O)c3ccc[nH]3)[C@H](C)C[C@H]4C)nc2c1C(=O)O` (stereo partly drawn), 1 µM (active). Next, `CC(=O)c1c(O)c(C)c(O)c(Cc2c(O)c3c(c(C(=O)/C=C/c4ccccc4)c2O)OC(C)(C)C=C3)c1O`: 14.1 µM (active).

Source of the values: PubChem BioAssay AID1347156 (National Center for Advancing Translational Sciences (NCATS), 2019).
